Measured values from PubChem BioAssay (NCATS).
Records with an inconclusive call do not appear. Active and inactive are the calls of the source. Calls follow the shape of the dose curve; as a rule, active = well fitted curve in the direction sought with a large enough effect; inconclusive = small, poorly fitted or top-dose-only effect, or another doubt; inactive = no such curve, though single readings can be large; an effect the other way counts as inactive or inconclusive.

Key:
C33A = experiment: Primary qHTS to identify gynecologic anti-cancer compounds using libraries of approved drugs and bioactive compounds (AID 1345084); conditions: Gynecologic cancer cell panel viability, ATPlite luminescence, 48 h; series mostly up to 57.5 µM; also: nearly all actives have a fitted effect of over 55% in size
How it was run: (§1)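 Measured: luminescence after ATPlite addition (15 min, RT). Exposure: 48 h, 37 C, 5% CO2.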

CAOV3 = experiment: as above; conditions: Gynecologic cancer cell panel viability, ATPlite luminescence, 48 h; series mostly up to 57.5 µM
How it was run: as §1

CASKI = experiment: as above; conditions: Gynecologic cancer cell panel viability, ATPlite luminescence, 48 h; series mostly up to 57.5 µM
How it was run: as §1

Es-2 = experiment: as above; conditions: Gynecologic cancer cell panel viability, ATPlite luminescence, 48 h; series mostly up to 57.5 µM
How it was run: as §1

HeLa = experiment: as above; conditions: Gynecologic cancer cell panel viability, ATPlite luminescence, 48 h; series mostly up to 57.5 µM
How it was run: as §1

Hek293T = experiment: as above; conditions: Gynecologic cancer cell panel viability, ATPlite luminescence, 48 h, control line for the selectivity index; series mostly up to 57.5 µM
How it was run: as §1

JEG-3 = experiment: as above; conditions: Gynecologic cancer cell panel viability, ATPlite luminescence, 48 h; series mostly up to 57.5 µM
How it was run: as §1

OV90 = experiment: as above; conditions: Gynecologic cancer cell panel viability, ATPlite luminescence, 48 h; series mostly up to 57.5 µM
How it was run: as §1

PA-1 = experiment: as above; conditions: Gynecologic cancer cell panel viability, ATPlite luminescence, 48 h; series mostly up to 57.5 µM
How it was run: as §1

SKOV3 = experiment: as above; conditions: Gynecologic cancer cell panel viability, ATPlite luminescence, 48 h; series mostly up to 57.5 µM
How it was run: as §1

Tov-21-G = experiment: as above; conditions: Gynecologic cancer cell panel viability, ATPlite luminescence, 48 h; series mostly up to 57.5 µM
How it was run: as §1

Tov112D = experiment: as above; conditions: Gynecologic cancer cell panel viability, ATPlite luminescence, 48 h; series mostly up to 57.5 µM
How it was run: as §1

[1] = Drug repurposing screens with cells derived from glioblastoma tumor samples (AID 1345199); conditions: GBM patient neurospheres viability, ATP luminescence, 48 h; also: nearly all actives have a fitted effect of over 40% in size
How it was run: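 Four patient lines of CD133+ GBM neurospheres were screened at several concentrations; hits were retested in those lines plus three slower-growing GBM lines, using 48-hour treatment and ATP-based viability.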
% is scaled to controls: 0 for no effect and ±100 for the full control effect.

C[C@@H]1O[C@@H](O[C@H]2[C@H](OC(C#N)c3ccc(O)cc3)O[C@H](CO)[C@@H](O)[C@@H]2O)[C@H](O)[C@H](O)[C@H]1O (stereo partly specified)
inactive: Potency (C33A) | Potency (CAOV3) | Potency (CASKI) | Potency (Es-2) | Potency (HeLa) | Potency (Hek293T) | Potency (JEG-3) | Potency (OV90) | Potency (PA-1) | Potency (SKOV3) | Potency (Tov-21-G) | Potency (Tov112D)

c1nc(NC2CCCCCC2)c2cc(CNC[C@H]3CCCO3)sc2n1
inactive: Potency (C33A) | Potency (CAOV3) | Potency (CASKI) | Potency (Es-2) | Potency (HeLa) | Potency (Hek293T) | Potency (JEG-3) | Potency (OV90) | Potency (PA-1) | Potency (SKOV3) | Potency (Tov-21-G) | Potency (Tov112D)

C=C(C(=O)O)C1CCC(C)C2CCC(=O)OC2(C)C1 (stereo unspecified)
inactive: Potency (C33A) | Potency (CAOV3) | Potency (CASKI) | Potency (Es-2) | Potency (HeLa) | Potency (Hek293T) | Potency (JEG-3) | Potency (OV90) | Potency (PA-1) | Potency (SKOV3) | Potency (Tov-21-G) | Potency (Tov112D)

C=C1CCC2C(OC(=O)C2(O)COC(C)=O)C2C(=C)C(O)CC12 (stereo unspecified)
inactive: Potency (C33A) | Potency (CAOV3) | Potency (CASKI) | Potency (Es-2) | Potency (HeLa) | Potency (Hek293T) | Potency (JEG-3) | Potency (OV90) | Potency (PA-1) | Potency (SKOV3) | Potency (Tov-21-G) | Potency (Tov112D)

CCOc1c2c(c(OCC)c3ccccc13)C(=O)N(c1ccc(CC(=O)NS(=O)(=O)c3ccccc3)cc1)C2
inactive: Potency (C33A) | Potency (CAOV3) | Potency (CASKI) | Potency (Es-2) | Potency (HeLa) | Potency (Hek293T) | Potency (JEG-3) | Potency (OV90) | Potency (PA-1) | Potency (SKOV3) | Potency (Tov-21-G) | Potency (Tov112D)

COc1cc(C(=O)OC[C@H]2O[C@H](O[C@@]3(CO)O[C@@H](CO)[C@H](O)[C@H]3O)[C@H](O)[C@@H](O)[C@@H]2O)ccc1O
inactive: Potency (C33A) | Potency (CAOV3) | Potency (CASKI) | Potency (Es-2) | Potency (HeLa) | Potency (Hek293T) | Potency (JEG-3) | Potency (OV90) | Potency (PA-1) | Potency (SKOV3) | Potency (Tov-21-G) | Potency (Tov112D)

CC(=O)c1c(O)cc2c(c1C)C(=O)CC(O)C2 (stereo unspecified)
inactive: Potency (C33A) | Potency (CAOV3) | Potency (CASKI) | Potency (Es-2) | Potency (HeLa) | Potency (Hek293T) | Potency (JEG-3) | Potency (OV90) | Potency (PA-1) | Potency (SKOV3) | Potency (Tov-21-G) | Potency (Tov112D)

CCOc1ccc(-c2ccc(Cn3c(CC(C)(C)C(=O)O)c(SC(C)(C)C)c4cc(OCc5ccc(C)cn5)ccc43)cc2)cn1
inactive: Potency (C33A) | Potency (CAOV3) | Potency (CASKI) | Potency (Es-2) | Potency (HeLa) | Potency (Hek293T) | Potency (JEG-3) | Potency (OV90) | Potency (PA-1) | Potency (SKOV3) | Potency (Tov-21-G) | Potency (Tov112D)

OC[C@H]1O[C@@H](Oc2ccc3c(c2)OC[C@H]2c4cc5c(cc4O[C@@H]32)OCO5)[C@H](O)[C@@H](O)[C@@H]1O
inactive: Potency (C33A) | Potency (CAOV3) | Potency (CASKI) | Potency (Es-2) | Potency (HeLa) | Potency (Hek293T) | Potency (JEG-3) | Potency (OV90) | Potency (PA-1) | Potency (SKOV3) | Potency (Tov-21-G) | Potency (Tov112D)

Cc1cccc(-c2[nH]c(CNc3ccccc3F)nc2-c2ccc3ncnn3c2)n1
inactive: Potency (C33A) | Potency (CAOV3) | Potency (CASKI) | Potency (Es-2) | Potency (HeLa) | Potency (Hek293T) | Potency (JEG-3) | Potency (OV90) | Potency (PA-1) | Potency (SKOV3) | Potency (Tov-21-G) | Potency (Tov112D)

COc1ccc2c3c1O[C@H]1C[C@@H](O)C=C[C@@]31CCN(C)C2
inactive: Potency (C33A) | Potency (CAOV3) | Potency (CASKI) | Potency (Es-2) | Potency (HeLa) | Potency (Hek293T) | Potency (JEG-3) | Potency (OV90) | Potency (PA-1) | Potency (SKOV3) | Potency (Tov-21-G) | Potency (Tov112D)

O=c1ccn(C2OC(CO)C(O)C2O)c(=O)[nH]1 (stereo unspecified)
inactive: Potency (C33A) | Potency (CAOV3) | Potency (CASKI) | Potency (Es-2) | Potency (HeLa) | Potency (Hek293T) | Potency (JEG-3) | Potency (OV90) | Potency (PA-1) | Potency (SKOV3) | Potency (Tov-21-G) | Potency (Tov112D)

O=C1CC(c2ccc([N+](=O)[O-])cc2)=NN1c1ccccc1
inactive: Potency (C33A) | Potency (CAOV3) | Potency (CASKI) | Potency (Es-2) | Potency (HeLa) | Potency (Hek293T) | Potency (JEG-3) | Potency (OV90) | Potency (PA-1) | Potency (SKOV3) | Potency (Tov-21-G) | Potency (Tov112D)

CCCOc1ccn2c(C(C)=O)cc(-c3ccccc3S(C)(=O)=O)c2c1
inactive: Potency (C33A) | Potency (CAOV3) | Potency (CASKI) | Potency (Es-2) | Potency (HeLa) | Potency (Hek293T) | Potency (JEG-3) | Potency (OV90) | Potency (PA-1) | Potency (Tov-21-G) | Potency (Tov112D)

COc1cc(/C=C/C(=O)OC[C@H]2O[C@H](O[C@]3(CO)O[C@H](CO)[C@@H](O)[C@@H]3O)[C@H](O)[C@@H](O)[C@@H]2O)cc(OC)c1O
inactive: Potency (C33A) | Potency (CAOV3) | Potency (CASKI) | Potency (Es-2) | Potency (HeLa) | Potency (Hek293T) | Potency (JEG-3) | Potency (OV90) | Potency (PA-1) | Potency (SKOV3) | Potency (Tov-21-G) | Potency (Tov112D)

CCC(C)(O)C(O)C(=O)OCc1ccc(O[C@@H]2O[C@H](CO)[C@@H](O)[C@H](O)[C@H]2O)cc1 (stereo partly specified)
inactive: Potency (C33A) | Potency (CAOV3) | Potency (CASKI) | Potency (Es-2) | Potency (HeLa) | Potency (Hek293T) | Potency (JEG-3) | Potency (OV90) | Potency (PA-1) | Potency (SKOV3) | Potency (Tov-21-G) | Potency (Tov112D)

COc1ccc(/C=C/C(=O)O[C@@H]2[C@@H](OC(C)=O)[C@@H](OC(C)=O)[C@H](O[C@H]3[C@@H]4C=CO[C@@H](O[C@@H]5O[C@H](CO)[C@@H](O)[C@H](O)[C@H]5O)[C@@H]4[C@@]4(CO)O[C@@H]34)O[C@H]2C)cc1O
inactive: Potency (C33A) | Potency (CAOV3) | Potency (CASKI) | Potency (Es-2) | Potency (HeLa) | Potency (Hek293T) | Potency (JEG-3) | Potency (OV90) | Potency (PA-1) | Potency (SKOV3) | Potency (Tov-21-G) | Potency (Tov112D)

CCc1c(CC(N)=O)c2cc(OCCCP(=O)(O)O)ccc2n1Cc1ccccc1
inactive: Potency (C33A) | Potency (CAOV3) | Potency (CASKI) | Potency (Es-2) | Potency (HeLa) | Potency (Hek293T) | Potency (JEG-3) | Potency (OV90) | Potency (PA-1) | Potency (Tov-21-G) | Potency (Tov112D)

O=C(OCC12OC1C=CC(OC(=O)c1ccccc1)C2O)c1ccccc1 (stereo unspecified)
inactive: Potency (C33A) | Potency (CAOV3) | Potency (CASKI) | Potency (Es-2) | Potency (HeLa) | Potency (Hek293T) | Potency (JEG-3) | Potency (OV90) | Potency (PA-1) | Potency (SKOV3) | Potency (Tov-21-G) | Potency (Tov112D)

OC[C@H]1O[C@@H](OCCc2ccc(O)cc2)[C@H](O)[C@@H](O)[C@@H]1O
inactive: Potency (C33A) | Potency (CAOV3) | Potency (CASKI) | Potency (Es-2) | Potency (HeLa) | Potency (Hek293T) | Potency (JEG-3) | Potency (OV90) | Potency (PA-1) | Potency (SKOV3) | Potency (Tov-21-G) | Potency (Tov112D) | activity, negative = cell killing ([1]; at 45.9 µM (top of the series), tumour line B) -17.4% | activity, negative = cell killing ([1]; at 45.9 µM (top of the series), tumour line D) 11.3% | activity, negative = cell killing ([1]; at 46 µM (top of the series), tumour line A) -5.89% | activity, negative = cell killing ([1]; at 46.1 µM (top of the series), tumour line C) 4.11%

CC(C)[C@H]1CCC(CO)=C[C@@H]1/C=C(\CO)C(=O)O
inactive: Potency (C33A) | Potency (CAOV3) | Potency (CASKI) | Potency (Es-2) | Potency (HeLa) | Potency (Hek293T) | Potency (JEG-3) | Potency (OV90) | Potency (PA-1) | Potency (SKOV3) | Potency (Tov-21-G) | Potency (Tov112D)

C=C1CCC(OC(C)=O)C2(C)CC3(O)OC(=O)C(C)=C3CC12 (stereo unspecified)
inactive: Potency (C33A) | Potency (CAOV3) | Potency (CASKI) | Potency (Es-2) | Potency (HeLa) | Potency (Hek293T) | Potency (JEG-3) | Potency (OV90) | Potency (PA-1) | Potency (SKOV3) | Potency (Tov-21-G) | Potency (Tov112D)
